Tau fluor counter: counter-screen for tau fibril formation inhibitors; hit rate 0.93% among 280,000; Potency, µM (series often up to 57.7 µM), for the others: top-dose activity change, negative = decrease; tau K18 P301L Alexa594 fluorescence, heparin fibrillization; note: potency is the fitted concentration of half-maximal effect; nearly all actives have a fitted effect of over 55% in size
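Human K18 P301L tau (15 uM unlabeled plus 0.24 uM Alexa 594-labeled, final) in 100 mM sodium acetate pH 7 was mixed with compound and 20 uM heparin and incubated 6 hr at 37 C.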
Coupling enz: inhibits coupling enzyme system, counter-screen for aldolase hits; coupling enzyme system counterscreen, AmpLite Red fluorescence; hit rate 0.67% among 290,000; activity change, negative = inhibition, % at 58.2 µM, hits read low; AID 2472; in the data active = activity change below about -30%
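Counterscreen of the coupled detection system alone, without aldolase: glyceraldehyde-3-phosphate coupling enzymes plus AmpLite Red readout. Compounds at 57.5 uM final, 10 min RT preincubation, 20 min RT reaction, fluorescence 525/598 nm.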
Sfp PPTase inh: blocks B. subtilis Sfp PPTase activity | Q9F4F7 | Biochemical Sfp PPTase activity, qHTS | Potency, µM, for inactives: largest response in the series, negative = inhibition, most hits filed as inhibitors | hit rate 3.5% among 310,000 | AID 1490;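 note: the enzyme is Sfp with the accession as filed and its product quenches rhodamine fluorescence; potency is the fitted concentration of half-maximal effect; 0% = enzyme reaction without inhibitor and -100% = no enzyme wells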
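After 15 min at room temperature with compound, 15 nM Sfp received 5 uM rhodamine-CoA plus 12.5 uM BHQ-2-ybbR (50 mM Hepes pH 7.6, 10 mM MgCl2). Rate came from the fluorescence difference over 30 min, ex 525/em 598 nm.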
Tau FP inhib: inhibitors of human tau fibril formation | P10636 | K18 P301L tau heparin fibrillization, Alexa594 FP, 6 h | Potency, µM (series often up to 57.7 µM), for inactives: at the highest dose activity, negative = inhibition, actives largely listed as inhibitors | hit rate 0.39% among 280,000 | AID 1468; note: potency is the fitted concentration of half-maximal effect; nearly all actives have a fitted effect of over 55% in size
Target sequence (P10636 561-689 P618L limits assumed): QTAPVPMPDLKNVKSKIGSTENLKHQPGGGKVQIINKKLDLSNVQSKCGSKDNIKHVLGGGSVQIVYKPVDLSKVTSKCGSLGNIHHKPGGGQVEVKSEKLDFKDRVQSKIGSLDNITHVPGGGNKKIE
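Steps: dispense K18 P301L tau (15 uM plus 0.24 uM Alexa 594 tracer, final) in pH 7 sodium acetate; add compound; add heparin (20 uM final); incubate 6 hr, 37 C; add ThT (30 uM final); after 1 hr ambient, read FP.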
G9a block: blocks human histone lysine methyltransferase G9a; Q96KQ7; G9a H3K9 monomethylation, AlphaScreen, 2 h; Potency, µM (highest dose often 102 µM), without a hit: at the highest dose activity, negative = inhibition, most hits filed as inhibitors; hit rate 8.8% among 350,000; note: potency is the fitted concentration of half-maximal effect; nearly all actives have a fitted effect of over 75% in size
Target sequence (Q96KQ7 913-1193 limits assumed): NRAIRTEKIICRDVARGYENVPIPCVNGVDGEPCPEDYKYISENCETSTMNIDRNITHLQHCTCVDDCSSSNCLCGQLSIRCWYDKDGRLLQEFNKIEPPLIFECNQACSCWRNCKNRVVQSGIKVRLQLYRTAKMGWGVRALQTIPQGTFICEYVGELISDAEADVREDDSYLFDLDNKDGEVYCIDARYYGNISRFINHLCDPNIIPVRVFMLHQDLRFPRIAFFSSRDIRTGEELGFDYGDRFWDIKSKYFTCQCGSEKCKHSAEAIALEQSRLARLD
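Step 1: enzyme (final 20 nM) with compound, 15 min RT. Step 2: substrate peptide 500 nM and SAM 20 uM, 2 h RT. Step 3: anti-H3K9me1 antibody and AlphaScreen beads, 10 min, then plate read.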
Tau fibril ThT: inhibitors of human tau fibril formation, thioflavin T binding. recombinant tau K18 P301L (four-repeat tau fragment), heparin-induced fibrillization, ThT fluorescence. Potency, µM (titrated, usually from 57.4 µM), inactives show top-dose activity, negative = inhibition, usual class: inhibitors. hit rate 2.1% among 270,000. AID 1460; note: potency is the fitted concentration of half-maximal effect; nearly all actives have a fitted effect of over 55% in size
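Tau K18 P301L fragment (15 uM unlabeled plus 0.24 uM Alexa 594-labeled) in 100 mM sodium acetate pH 7 with compound, fibrillization induced by 20 uM heparin for 6 hr at 37 C. Thioflavin T (30 uM) added, fluorescence read after 1 hr (ex 450, em 510 nm).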
* = called active by the depositor; ? = inconclusive; nt = no result shown; ! = not confirmed by another sample; [ ] = remark or other dose. Sampled rows, rich in hits. Any-hit rate of the full collection: about 11%. Unless noted, calls come from the whole dose curve; as a rule, active = well fitted curve in the direction sought with a large enough effect; inconclusive = small, poorly fitted or top-dose-only effect, or another doubt; inactive = no such curve, though single readings can be large; an effect the other way counts as inactive or inconclusive. Unless noted, % is set by controls: 0 for no effect and ±100 for the full control effect.

SMILES | Tau fluor counter | Coupling enz | Sfp PPTase inh | Tau FP inhib | G9a block | Tau fibril ThT
Cc1cccc(-n2cc(C(=O)O)c(=O)cc2C)c1 | 6% | 3 | 19% | 2% | 22µM* | 3%
CCOC(=O)c1sc(NC(=O)C2c3ccccc3Oc3ccccc32)c(C#N)c1C | -25% | nt | nt | ? | 2.2µM* | ?
CCOc1ccc(NC(=O)COC(=O)c2ccc3ncsc3c2)cc1OCC | nt | nt | nt | nt | 45µM* | nt
CCC(CC)c1nnc(NC(=O)c2c(-c3ccccc3)noc2C)s1 | -12% | 5 | 18% | -1% | 40µM* | -10%
Clc1ccc(-c2ccc(CNCc3ccccn3)o2)cc1 | nt | 4 | -5% | nt | ? | nt
COc1ccc2cc(Br)ccc2c1CC(=O)N(C)C | 1% | 1 | 19% | -5% | ? | -6%
C=CCn1c(CNC(=O)c2cccs2)nnc1SCC(=O)c1ccc(Br)cc1 | -3% | 0 | 12% | 11% | -3%[59 µM] | -1%
C=CCSC1=N/C(=C\C=C\c2ccco2)C(=O)S1 | ? | -8 | 56µM* | ? | 7.1µM* | 13µM*
O=C(NN=c1c(=O)c2ccccc2c1=O)c1ccccc1 | -25% | -43* | 7% | ? | nt | 5.6µM*
CCN(CC)c1ccc(CNc2nc3ccccc3n2CCN2CCCCC2)cc1 | -16% | 0 | 3% | 13% | 25µM* | -13%
COCCCN=C1NN=C(c2cc(C)n(Cc3ccccc3Cl)c2C)CS1 | -6% | -2 | ? | 6% | 28µM* | ?
C/C(CC(=O)Nc1ccc([N+](=O)[O-])cc1)=N\NC(=O)c1ccccc1O | nt | 3 | 19% | nt | 9%[0.501 µM] | nt
CCc1cc[n+](C2=C([O-])c3ccccc3C(=O)/C2=N\S(=O)(=O)c2cccs2)cc1 | ? | -55* | 11% | ? | ? | 13µM*
COc1cc(/C=C(\C#N)c2nc3c(s2)CCCC3)ccc1O | 14µM*[quencher] | -1 | -21% | 4% | ? | 11µM*
COc1ccc(/C=N/Nc2nc(C(=O)O)cs2)cc1 | nt | -1 | ? | nt | 40µM* | nt
Cc1ccc(CNc2ncnc3c2c(-c2ccccc2)cn3-c2cccc(Cl)c2)cc1 | -12% | nt | nt | -9% | 11%[59 µM] | -8%
O=C(/C=C/c1ccccc1[N+](=O)[O-])N1CCN(c2ccccc2F)CC1 | -15% | 0 | 0% | 0% | 56µM* | -6%
Cc1cnc(NC(=O)CSc2ccccc2)s1 | -7% | -2 | -13% | -6% | -6%[59 µM] | -11%
CCOC(=O)c1ccccc1NC(=O)CSc1cn(CC(=O)N2CCCCC2)c2ccccc12 | -11% | nt | nt | -8% | -1%[59 µM] | -7%
COc1cccc(/C=N/Nc2ccc([N+](=O)[O-])cn2)c1O | nt | 0 | 10% | nt | 95% | nt
O=C(NCc1ccccc1)c1ccc2c(c1)N(Cc1ccccc1F)C(=O)c1ccccc1S2=O (stereo not given) | -29% | nt | nt | -10% | 1%[59 µM] | 0%
CC1CCCCC1NC(=O)c1cc(S(=O)(=O)N2CCCCC2)ccc1N1CCOCC1 (stereo not given) | nt | nt | nt | nt | 0%[12.7 µM] | nt
CCOc1ccc(S(=O)(=O)c2cn(Cc3ccc(C)cc3)c3ccc(OC)cc3c2=O)cc1 | ? | nt | nt | 3% | 1%[59 µM] | ?
Cc1ccccc1OCC(=O)N/N=C/c1cccc(Oc2ccc([N+](=O)[O-])cc2[N+](=O)[O-])c1 | 6.3µM*[quencher] | -49* | 1% | -6% | ? | ?
COc1ccc(-c2csc(=Nc3ccccc3)n2CCO)cc1 | -30% | -2 | -7% | 2% | 40µM* | ?
SMILES | Tau fluor counter | Coupling enz | Sfp PPTase inh | Tau FP inhib | G9a block | Tau fibril ThT
O=C(Nc1ccc(Br)cc1)c1ccc2ncsc2c1 | nt | -2 | ? | nt | 45µM* | nt
Cc1ccc(-n2nnnc2CNC(=O)c2ccccc2S(C)(=O)=O)cc1C | 5% | nt | nt | 3% | -9%[59 µM] | 9%
Cc1ccc(NC(=O)c2cc(-c3ccc(C)o3)nc3ccccc23)cc1 | 3% | -2 | 10µM* | ? | 10µM* | -7%
O=C(NCc1ccncc1)Nc1ccc2c(c1)OCO2 | -11% | -3 | -6% | 0% | 45µM* | -7%
CCCN(C(=O)c1coc(=O)c2ccccc12)c1ccccc1C | -9% | nt | nt | -5% | 2%[59 µM] | -3%
CCN(CC)C(=O)Cc1cc(C(=O)O)c2ccccc2n1 | 9% | 1 | 19% | 7% | -6%[59 µM] | -8%
CCN(CC)CCOc1ccc(Cc2ccccc2)cc1 | 6% | 0 | 79µM*! | 7% | 8%[59 µM] | 4%
CCOC(=O)N1CCC(Nc2cccc(SC)c2)CC1 | -14% | -44* | 56µM* | -4% | ? | -14%
O=C(/C=C/c1ccc(Cl)cc1Cl)N1CCN(c2ccc([N+](=O)[O-])c(N3CCOCC3)c2)CC1 | 3% | 0 | -2% | 6% | ? | -2%
O=C(O)CC1CCC(=C(Cl)Cl)C1 (stereo not given) | -12% | -1 | 1% | ? | 45µM* | ?
COC(=O)[C@@H]1[C@@H](C)N(CCc2cc(OC)c(OC)c(OC)c2)C(=O)N[C@H]1c1ccccc1 | 4%[11.6 µM] | 2 | -14% | -6%[11.6 µM] | nt | 11%[11.5 µM]
O=C(NCc1ccc(Cl)cc1)c1ccc2ccccc2n1 | nt | 5 | -6% | nt | 39% | nt
CCCNc1c(F)c(F)c2c(C)c3ccccc3nc2c1F | -23% | -16 | 0% | 6% | 2%[12.7 µM] | 14µM*
O=C(COCc1cc(-c2cccs2)on1)NCc1ccc(Cl)cc1 | 4% | nt | nt | -3% | 6%[59 µM] | 16%
COc1cc(S(=O)(=O)Nc2c(C)cc(C)cc2C)ccc1Cl | -21% | 0 | 56µM* | -9% | -31% | -10%
COCc1cc(C)n(CC(=O)Nc2cccc(C(C)=O)c2)c(=O)c1C#N | 5% | nt | nt | 2% | ? | 1%
COc1ccc(OC)c(C(c2nnnn2C2CCCC2)N2CCN(c3ccccc3F)CC2)c1 (stereo not given) | -5% | -7 | 8% | 2% | -5%[59 µM] | -11%
CC(C)(C)C(=O)Nc1nnc(SCC(=O)NC2CCCC2)s1 | nt | 2 | 17% | nt | 11% | nt
CC(C)=NNC(=O)c1c(O)c2ccccc2[nH]c1=O | -16% | -6 | -6% | -1% | nt | ?
COc1cccc2c1Oc1ncccc1N(C(=O)Nc1ccc(F)c(Cl)c1)C2 | -27% | nt | nt | -2% | 7%[59 µM] | -7%

High-throughput results: PubChem, National Center for Advancing Translational Sciences (NCATS)
